High-throughput results deposited in PubChem BioAssay by Sanford-Burnham Center for Chemical Genomics.
TIM10 inh – growth inhibitors of isogenic TIM10 control yeast, primary screen, counter-screen for tim10-1 yeast inhibitor project, luminescence, uHTS | S. cerevisiae TIM10 strain growth, BacTiter-Glo luminescence, 24 h | inhibition, % at 10 µM | 330,000 compounds, 1.4% hits | AID 463195, 2010;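 active = inhibition of 40% or more at the single tested concentration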;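 note: wild-type TIM10 isogenic control strain grown at permissive 25 °C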
NALP1 yeast inh – NALP1 inflammasome inhibitors in reconstituted yeast, colorimetric, S. cerevisiae, triplicate retest. AID 2071, 2009. 280,000 compounds, 0.61% hits. inhibition, % at 10 µM. S. cerevisiae NALP1/ASC/caspase-1 growth, X-gal OD620, 72 h; in the data active = inhibition mostly above about 24%, no sharp cut-off; inactive = mostly below about 32%
tim10-1 inh – growth inhibitors of tim10-1 mutant yeast, primary screen, luminescence, uHTS; S. cerevisiae tim10-1 ts strain growth, BacTiter-Glo, 24 h; inhibition, % at 20 µM; 330,000 compounds, 2.2% hits;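 active = inhibition of at least 40%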;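 note: mutant grown at 25 °C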
tim23-1 inh – growth inhibitors of tim23-1 mutant yeast, primary screen, luminescence, uHTS; 330,000 compounds, 1.3% hits; S. cerevisiae tim23-1 growth, BacTiter-Glo luminescence, 24 h; inhibition, % at 20 µM;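 active = growth inhibition of the mutant yeast at or above 50%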;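 note: temperature-sensitive mutant grown at 25 °C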
NLRP3 yeast inh – NALP3 inflammasome inhibitors in reconstituted yeast, primary screen, luminescence, uHTS; Yeast reconstituted NLRP3/ASC/caspase-1, beta-gal luminescence, 24 h; inhibition, % at 10 µM; 330,000 compounds, 0.39% hits;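 active = inhibition of 50% or more; inactive = inhibition below 50%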
tim10-1 confirm – growth inhibitors of tim10-1 mutant yeast, confirmation, single concentration, luminescence, S. cerevisiae. shares compounds with tim10-1 inh. S. cerevisiae tim10-1 ts strain growth, BacTiter-Glo, 24 h. inhibition, % at 20 µM. 7,400 compounds, 56% hits;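 active = inhibition of yeast growth at or above a set limit in either of two repeat tests at 20 µM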;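 note: tim10-1 mutant grown at permissive 25 °C to find synthetic lethal compounds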
Hits are given with their value; n = inactive; x = not tested or not shown. A selection: hits, their analogues and other compounds. The true share with any hit is near 4%.

SMILES	TIM10 inh	NALP1 yeast inh	tim10-1 inh	tim23-1 inh	NLRP3 yeast inh	tim10-1 confirm
O=C(c1ccc(N2C(=O)c3ccccc3C2=O)cc1)N1CCCCC1	n	n	n	n	n	x
O=Cc1ccc(OC(=O)c2cccnc2)cc1	n	n	n	n	n	x
O=c1c2ccccc2nnn1CSc1ccc2c(c1)OCCO2	n	n	41.8	n	n	35.2
O=S(=O)(c1ccc(Cl)cc1)N1CCC(O)(CN2CCN(Cc3ccccc3)CC2)CC1	n	n	n	n	n	x
C/C(N)=C(/C#N)C(=O)COC(=O)c1ccc(NC(N)=O)cc1	n	x	n	n	n	x
COc1ccc(C(=O)c2ccc(OC)cc2O)c(O)c1	n	n	41	n	n	36
CCC(C)[C@@H](N)C(=O)N/N=C/c1ccc2ncccc2c1 (stereo not given in full)	n	n	n	n	n	x
Cc1cc(Cl)ccc1OC(C)C(=O)NCCCn1ccnc1 (stereo not given)	n	n	n	n	n	x
Cc1cccc(C2=NN(c3ccc(Br)cc3)[C@@H](C(=O)N3CCOC3=O)[C@@H]2c2ccc(F)cc2)c1	n	n	n	n	n	x
CCOc1ccccc1N1C(=O)CC(Sc2n[nH]c(-c3ccccc3)n2)C1=O (stereo not given)	n	n	53.2	n	n	53.4
COc1ccc(C(=O)NC(=S)Nc2cccc3cc(O)ccc23)cc1OC	n	n	n	n	n	x
CC1=CC(C)(C)N2C(=O)C3(SCC(=O)N3c3ccc(O)cc3)c3cc(C)cc1c32 (stereo not given)	n	n	43	n	n	n
Cc1ccc(C(=O)N2CCN(c3cccc(Cl)c3)CC2)cc1C	n	n	50	n	n	n
O=C(CSc1ccc2nnc(-c3cccc(F)c3)n2n1)N1CCCc2ccccc21	n	n	n	n	n	x
CC(=O)Nc1ccc(S(=O)(=O)Nc2nc(C)nc3sc(C)c(C)c23)cc1	n	x	n	n	n	x
O=S(=O)(/N=C(/Nc1ccc(F)c(F)c1F)c1ccccc1)c1ccccc1	n	n	n	n	n	x
COc1ccc(CCn2c(-c3ccc(F)cc3)nc3c(c(=O)c4ccccc4n3C)c2=O)cc1OC	n	n	n	n	n	x
CCOC(=O)N1CCN(C(=S)Nc2ccc(C)cc2)CC1	n	n	n	n	n	x
COc1ccc2[nH]c(-c3ccc(C)cc3)cc(=O)c2c1	n	n	n	n	n	x
O=[N+]([O-])c1cccnc1NCCNc1ncc(C(F)(F)F)cc1Cl	n	n	40.9	n	n	n
CCn1c(=O)n(CC)c2cc(N3CCCC3)c(NC(=O)c3ccc(C)cc3)cc21	n	n	42	n	n	n
O=C(CNC(=S)N(Cc1ccccc1)Cc1ccccc1F)NCCc1ccccc1	n	n	41	n	n	n
S=C(Nc1ccc(Cl)cc1)NC1CCCCC1	n	n	n	n	n	x
CN1CCN(C(=S)NC(=O)c2ccccc2Br)CC1	n	n	n	n	n	x
COc1ccc(S(=O)(=O)NNC(=O)Nc2ccc(C)cc2C)c(OC)c1	n	n	n	n	n	x
SMILES	TIM10 inh	NALP1 yeast inh	tim10-1 inh	tim23-1 inh	NLRP3 yeast inh	tim10-1 confirm
O=C(COc1ccc(Cl)cc1Cl)Nc1ccc(S(=O)(=O)NC2=NCCCCC2)cc1	n	n	44	n	n	39
COc1ccc(-c2nnc(NC(=O)c3ccc(S(=O)(=O)N4CCc5ccccc5C4)cc3)o2)cc1	n	n	44	n	n	39
COc1cc(/C=N/NC(=O)c2cc(-c3ccccc3)nc3ccccc23)ccc1O	n	n	41.2	n	n	n
O=C(CCC(=O)N1CCOc2ccccc21)Nc1ccccc1Br	n	n	n	n	n	x
Fc1ccccc1CNc1cc(Cl)cc(Cl)c1	n	n	59.0	n	n	65.5
COc1cccc(N2CCN(c3ccc4nnc(CCC(=O)Nc5cccc(C(C)=O)c5)n4n3)CC2)c1	n	n	n	n	n	x
COc1ccc(CCNC(=O)CCc2nc3sc4c(c3c(=O)[nH]2)CCCC4)cc1	n	n	97	n	n	n
Cc1cccc2[nH]c3c(N4CCC5(CC4)OCCO5)ncnc3c12	n	n	51	n	n	32
Nc1c(Cl)cc(-c2csc(N3CCCC3c3nc4cc(Cl)c(N5CCCCC5)cc4n3CCCO)n2)cc1Cl (stereo not given)	n	x	n	n	n	x
COC(=O)C1CCN(C(=O)c2ccc3nc(-c4cccc(OC)c4)oc3c2)CC1	n	n	42	n	n	n
O=C(O)/C=C/C(=O)c1ccc2c(c1)CCc1ccccc1-2	n	x	58	n	n	54
COc1ccc(OC)c(N=c2ssnc2Cl)c1	n	n	46.9	n	n	31.7
CCOC(=O)CCCNC(=O)CN1CCC(c2nc3ccccc3s2)CC1	n	n	n	n	n	x
CC(=O)c1cccc(NC(=S)NCCC2=CCCCC2)c1	n	n	n	n	n	n
Cc1scc(C(=O)N/N=C/c2ccc([N+](=O)[O-])o2)c1C	n	n	46	n	n	n
Cc1cc(C(=O)C(=O)O)c(C)n1-c1ccc(Cl)c(Cl)c1	n	n	n	n	n	x
CCC(=O)Nc1cccc(-c2cnc3ccccc3n2)c1	n	n	n	n	n	x
CCOC(=O)C1CCCN(C2=NC(=O)/C(=C/c3ccc(O)c(OCC)c3)S2)C1 (stereo not given)	n	n	46	n	n	n
COc1cc2ccccc2cc1C(=O)N(CCN(C)C)c1nc2ccc(C)cc2s1	n	n	42	n	n	n
Cc1oc(S(=O)(=O)N(C)C)cc1C(=O)Nc1ccc(Cl)cc1	n	n	n	n	n	x
COc1ccccc1NC(=S)NC(=O)C(C)(C)C	n	n	50	n	n	n
COC(=O)c1cccc2c1-c1ccccc1/C2=N\NC(N)=O	n	n	40	n	n	n
O=C(N/N=C/c1ccc(Cl)cc1Cl)c1ccncc1	n	n	n	n	n	x
CC(C)(C)NC(=O)CSc1ncnc2c1nnn2Cc1ccccc1Cl	n	n	48	n	n	n
CCCC(=O)Nc1sc2c(c1C(=O)Nc1ccccn1)CCCC2	n	n	45	n	n	n
CN(CC(=O)NCCCN1CCOCC1)S(=O)(=O)c1cc(Cl)ccc1Cl	n	n	n	n	n	x
Cc1cc(C)n(-c2nc(C)nc3sc4c(c23)CCC(C)C4)n1 (stereo not given)	n	n	42.3	n	n	n
O=C1C2C3C=CC(CO)(O3)C2C(=O)N1c1ccc(-c2ccccc2)cc1 (stereo not given)	n	n	95.0	n	n	97.0
O=C(NNC(=S)Nc1ccc(Br)cc1)c1ccc(N2CCOCC2)c([N+](=O)[O-])c1	n	n	44	n	n	n
